From PubChem
In the library only some 1.5% were active in any assay of this set; here they are far more common.
Integrin act MD: activates integrin-mediated alleviation for muscular dystrophy; 350,000 tested, 0.064% active; Potency, µM (highest dose often 38.3 µM), without a hit: at the top dose activation, hits mostly activators; alpha7betagal myoblasts, beta-gal FDG fluorescence, 48 h;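 also: potency is read from the fitted curve at half-maximal effect; 100% = response of the positive control SU9516; nearly all actives have a fitted effect of over 60% in size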
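Alpha7betagal+/- myoblasts (passage 13) were plated 16-24 hr, then exposed to compounds (1:260 dilution of DMSO stock) for 48 hours at 37C. After MPER lysis, β-galactosidase reporter activity was read as FDG fluorescence (ex 480/em 540) after 30 minutes.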
IL2 activator: IL-2 activation. IL-2 activation reporter assay, cell-based qHTS; stimulated with anti-CD3/CD4/CD28 beads; in transgenic mouse T cells. activation, % (series mostly up to about 46 µM). 360,000 tested, 0.065% active; in the data active = activation above about 50%; inconclusive = mostly about 30% to 49%; also: 0% is about no effect
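First, unstimulated transgenic mouse T cells were exposed to compound for 60 min. Next, anti-CD3/anti-CD4-coated beads with anti-CD28 were added. Finally, after 18 h at 37 degrees C, EGFP and DsRed were imaged.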
12-LOX inh: inhibitors of human 12S-lipoxygenase ALOX12; purified 12hLO, xylenol orange hydroperoxide absorbance; 580,000 tested, 1.1% active; Potency, µM (titrated, usually from 108 µM), without a hit: at the top dose activity change, negative = inhibition, hits mostly inhibitors; also: potency is read from the fitted curve at half-maximal effect; % is scaled to controls: 0 for no effect and ±100 for the full control effect
Target sequence (P18054 whole entry, looked up): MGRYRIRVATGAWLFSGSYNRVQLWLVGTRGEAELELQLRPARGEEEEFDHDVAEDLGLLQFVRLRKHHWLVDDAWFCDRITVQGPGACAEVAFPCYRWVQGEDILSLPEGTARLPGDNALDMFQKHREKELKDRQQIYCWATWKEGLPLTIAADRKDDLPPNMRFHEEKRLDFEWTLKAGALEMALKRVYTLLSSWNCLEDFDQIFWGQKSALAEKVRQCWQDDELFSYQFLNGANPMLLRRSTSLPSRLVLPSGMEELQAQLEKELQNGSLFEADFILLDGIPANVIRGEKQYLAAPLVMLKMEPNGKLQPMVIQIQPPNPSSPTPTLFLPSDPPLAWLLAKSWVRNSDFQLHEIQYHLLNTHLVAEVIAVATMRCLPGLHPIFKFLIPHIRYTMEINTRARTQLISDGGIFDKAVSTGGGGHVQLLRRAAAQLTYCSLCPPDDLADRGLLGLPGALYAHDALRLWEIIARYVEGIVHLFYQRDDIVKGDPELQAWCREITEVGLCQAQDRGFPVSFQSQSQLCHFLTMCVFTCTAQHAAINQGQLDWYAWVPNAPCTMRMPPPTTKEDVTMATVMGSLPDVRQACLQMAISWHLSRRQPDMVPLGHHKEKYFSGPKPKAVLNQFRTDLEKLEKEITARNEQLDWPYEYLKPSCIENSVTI
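Hydroperoxide product was detected by ferrous iron/xylenol orange as the 573 to 405 nm absorbance ratio. Arachidonic acid at 40 uM (final) was turned over for 30 min at room temperature by 150 nM human 12hLO, pH 7.0 Hepes buffer, after 15 min compound preincubation.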
Nrf2 activator: activates Nrf2 signaling. AREc32 ARE-luciferase reporter (MCF7-derived line), luminescence, 24 h. AID 624171. Potency, µM (titrated, usually from 46.1 µM), inactives show at the top dose activation, most hits filed as activators. 410,000 tested, 0.31% active; also: potency is read from the fitted curve at half-maximal effect; % of control where 0% means no effect; nearly all actives have a fitted effect of over 65% in size
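Cells of the AREc32 ARE-luciferase line are plated in OPTI-MEM containing 5% FBS and left overnight at 37 deg C. Compounds are pinned in, incubation continues 24 hr, and firefly luciferase signal is then measured.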
uPA surface inh: inhibitors of cell surface uPA generation; 330,000 tested, 0.31% active; Potency, µM (top dose mostly 38.3 µM), for the others: top-dose activity change, negative = inhibition, usual class: inhibitors; cell surface uPA generation assay, qHTS; active = well fitted inhibition curve with a large enough effect; inconclusive = small, poorly fitted or top-dose-only effect; inactive = no such curve, though single readings can be large or run the other way; tested in mouse RAW 264.7 cells; also: potency is read from the fitted curve at half-maximal effect; % is scaled to controls: 0 for no effect and ±100 for the full control effect; nearly all actives have a fitted effect of over 55% in size
Numbers without * were called inactive; [ ] = remark or other dose. Unless noted, calls follow the shape of the dose curve; as a rule, active = well fitted curve in the direction sought with a large enough effect; inconclusive = small, poorly fitted or top-dose-only effect, or another doubt; inactive = no such curve, though single readings can be large; an effect the other way counts as inactive or inconclusive.

Screening COc1cccc(/C=C2/C(=O)NN(c3ccc(F)cc3)C2=O)c1 returned Integrin act MD 0%, IL2 activator -1, 12-LOX inh inconclusive, Nrf2 activator 0% and uPA surface inh -8%.
`C/C(=N\NC(=O)c1cccc(N/N=C(\C)c2ccccc2)c1)c1ccccc1` gave Integrin act MD -7%, IL2 activator -1, 12-LOX inh inconclusive, Nrf2 activator 4% and uPA surface inh -6%.
Cc1cc(SCC(=O)N(C)C)nc2c(C)cccc12 was read as 12-LOX inh -35%.
For O=C(NC1CCCCC1)C1CCCN(c2cnn(Cc3ccccc3)c(=O)c2)C1 (configuration not stated) the results were 12-LOX inh 6%.
`Cc1onc(-c2ccccc2Cl)c1C(=O)O/N=C(\N)c1ccc([N+](=O)[O-])o1` gave Integrin act MD -62%, IL2 activator 0, 12-LOX inh 0%, Nrf2 activator 15% and uPA surface inh 4.5µM*.
`Cc1nccc(-c2sc(-c3cccs3)nc2C)n1` gave Integrin act MD 11%, IL2 activator -1, 12-LOX inh inconclusive, Nrf2 activator 13µM* and uPA surface inh -29%.
Screening COc1cc2c(cc1OC)-c1cc(NCc3ccccn3)nc(=O)n1CC2 returned Integrin act MD 13%, IL2 activator 2, 12-LOX inh 7.9µM*, Nrf2 activator 3% and uPA surface inh -1%.
`Cc1ccnc(S(=O)(=O)Cc2ccc([N+](=O)[O-])cc2)n1` gave Integrin act MD inconclusive, IL2 activator 0, 12-LOX inh -35%, Nrf2 activator 13µM* and uPA surface inh -13%.
O=C(NC(=S)NCc1ccccc1)c1ccccc1 was read as Integrin act MD -16%, IL2 activator -2, 12-LOX inh 40µM*, Nrf2 activator 2% and uPA surface inh -3%.
`CC(C)c1ccc(CN2C(=O)C(n3ccc4ccccc43)c3cc(Cl)ccc32)cc1` (configuration not stated) gave 12-LOX inh 10µM*.
For COCCn1c(=N)c(S(=O)(=O)c2ccc(Br)cc2)cc2c(=O)n3ccccc3nc21 the results were Integrin act MD 4.5µM*, IL2 activator 0, 12-LOX inh -14%, Nrf2 activator 0% and uPA surface inh 4%.
For Cc1cc(NC(=O)CN2C(=O)NC(c3ccc(Cl)cc3)C3=C2COC3=O)ccc1Br (configuration not stated) the results were 12-LOX inh 8.9µM*.
CCOC(=O)c1oc2ccccc2c1CN1CCCCC1 was read as Integrin act MD 3%, IL2 activator 0, 12-LOX inh -10%, Nrf2 activator -1% and uPA surface inh 7%.
Screening NC(=O)c1cnc2n1CCN(C(=O)CCNC(=O)c1ccc(F)cc1)C2 returned 12-LOX inh 31%.
`CCn1ncc(N2CCC(NC(=O)c3ccc(OC)c(F)c3)CC2)cc1=O` gave 12-LOX inh 51%.
For COc1ccc(CCNC(=O)c2ccc(C3Nc4ccccc4S(=O)(=O)N3)cc2)cc1OC (configuration not stated) the results were 12-LOX inh 3%.
`S=c1nc(-c2ccccc2Br)[nH][nH]1` gave Integrin act MD 5%, IL2 activator -2, 12-LOX inh 25µM*, Nrf2 activator 0% and uPA surface inh 4%.
Screening N=C1SCC(=O)N1c1ccccc1Cl returned Integrin act MD inconclusive, IL2 activator 0, 12-LOX inh 3%, Nrf2 activator 0% and uPA surface inh 2%.
For O=C(c1ccc2c(c1)CCC2)N1C[C@H]2CC[C@@H]1CN(Cc1cscn1)C2 the results were 12-LOX inh 47%.
For O=C(Nc1ccccc1)Nc1ccc(NC(=O)c2ccc(Cl)cc2)cc1 the results were 12-LOX inh -27%.
O=C(NCCn1cc(SCc2ccc(F)cc2)c2ccccc21)c1c(F)cccc1F was read as Integrin act MD 3%, IL2 activator -5, 12-LOX inh -4%, Nrf2 activator 6% and uPA surface inh 10µM*.
